# Laboratory results: ChEMBL document CHEMBL1961873, “Compounds: GSK PKIS; Assays: Nanosyn kinase panel” (2012)
# Assays:
# [1] = target: Fibroblast growth factor receptor 4 (Homo sapiens) (UniProt P22455); details: at 1 µM;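 further: reported figure is the averaged percent inhibition of FGFR4, from the GSK PKIS kinase screening panel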
# [2] = target: Tyrosine-protein kinase Fgr (Homo sapiens) (UniProt P09769); details: at 0.1 µM
# [3] = target: Tyrosine-protein kinase Fgr (Homo sapiens) (UniProt P09769); details: at 1 µM
# [4] = target: Vascular endothelial growth factor receptor 1 (Homo sapiens) (UniProt P17948); details: at 0.1 µM
# Chain of Vascular endothelial growth factor receptor 1 (Homo sapiens) (P17948 whole entry): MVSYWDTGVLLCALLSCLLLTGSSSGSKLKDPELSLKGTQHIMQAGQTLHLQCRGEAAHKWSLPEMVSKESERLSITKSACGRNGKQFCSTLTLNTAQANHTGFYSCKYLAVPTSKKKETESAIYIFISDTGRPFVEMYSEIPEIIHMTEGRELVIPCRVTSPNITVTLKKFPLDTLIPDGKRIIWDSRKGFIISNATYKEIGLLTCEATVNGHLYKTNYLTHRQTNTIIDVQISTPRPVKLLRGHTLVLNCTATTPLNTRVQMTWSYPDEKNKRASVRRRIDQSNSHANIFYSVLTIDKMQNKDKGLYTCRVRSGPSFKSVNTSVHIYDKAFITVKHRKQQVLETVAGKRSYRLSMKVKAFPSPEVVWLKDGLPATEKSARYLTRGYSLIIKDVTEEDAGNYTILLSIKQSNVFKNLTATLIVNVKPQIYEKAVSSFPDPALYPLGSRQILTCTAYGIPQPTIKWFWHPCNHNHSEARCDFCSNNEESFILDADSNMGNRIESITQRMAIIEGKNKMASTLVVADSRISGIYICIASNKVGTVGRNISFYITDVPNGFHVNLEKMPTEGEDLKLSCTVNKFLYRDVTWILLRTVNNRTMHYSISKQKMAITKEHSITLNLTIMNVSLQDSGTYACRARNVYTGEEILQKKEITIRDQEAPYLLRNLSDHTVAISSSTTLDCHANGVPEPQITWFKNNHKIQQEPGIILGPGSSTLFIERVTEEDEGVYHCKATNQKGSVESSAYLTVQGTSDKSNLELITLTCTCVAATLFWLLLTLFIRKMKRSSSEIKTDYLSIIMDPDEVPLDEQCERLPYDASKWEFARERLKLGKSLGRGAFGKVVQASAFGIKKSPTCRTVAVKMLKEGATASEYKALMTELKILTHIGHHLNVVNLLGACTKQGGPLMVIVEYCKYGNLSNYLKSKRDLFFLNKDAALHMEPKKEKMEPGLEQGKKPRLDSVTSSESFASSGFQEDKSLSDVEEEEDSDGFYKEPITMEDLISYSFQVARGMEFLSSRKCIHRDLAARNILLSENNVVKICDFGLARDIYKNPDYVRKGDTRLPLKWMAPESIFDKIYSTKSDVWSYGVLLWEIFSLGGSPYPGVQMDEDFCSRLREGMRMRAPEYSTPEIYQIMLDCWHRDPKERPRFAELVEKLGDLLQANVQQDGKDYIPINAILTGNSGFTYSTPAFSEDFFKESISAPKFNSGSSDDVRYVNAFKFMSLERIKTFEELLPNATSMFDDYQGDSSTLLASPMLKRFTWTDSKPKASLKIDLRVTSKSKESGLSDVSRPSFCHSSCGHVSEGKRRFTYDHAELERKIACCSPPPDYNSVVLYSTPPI
# [5] = target: Vascular endothelial growth factor receptor 1 (Homo sapiens) (UniProt P17948); details: at 1 µM
# [6] = target: Receptor-type tyrosine-protein kinase FLT3 (Homo sapiens) (UniProt P36888); details: at 0.1 µM
# [7] = target: Receptor-type tyrosine-protein kinase FLT3 (Homo sapiens) (UniProt P36888); details: at 1 µM
# [8] = test system: T1, Receptor-type tyrosine-protein kinase FLT3 (Homo sapiens), P36888 [D835Y]; details: at 0.1 µM
# T1 sequence (whole entry): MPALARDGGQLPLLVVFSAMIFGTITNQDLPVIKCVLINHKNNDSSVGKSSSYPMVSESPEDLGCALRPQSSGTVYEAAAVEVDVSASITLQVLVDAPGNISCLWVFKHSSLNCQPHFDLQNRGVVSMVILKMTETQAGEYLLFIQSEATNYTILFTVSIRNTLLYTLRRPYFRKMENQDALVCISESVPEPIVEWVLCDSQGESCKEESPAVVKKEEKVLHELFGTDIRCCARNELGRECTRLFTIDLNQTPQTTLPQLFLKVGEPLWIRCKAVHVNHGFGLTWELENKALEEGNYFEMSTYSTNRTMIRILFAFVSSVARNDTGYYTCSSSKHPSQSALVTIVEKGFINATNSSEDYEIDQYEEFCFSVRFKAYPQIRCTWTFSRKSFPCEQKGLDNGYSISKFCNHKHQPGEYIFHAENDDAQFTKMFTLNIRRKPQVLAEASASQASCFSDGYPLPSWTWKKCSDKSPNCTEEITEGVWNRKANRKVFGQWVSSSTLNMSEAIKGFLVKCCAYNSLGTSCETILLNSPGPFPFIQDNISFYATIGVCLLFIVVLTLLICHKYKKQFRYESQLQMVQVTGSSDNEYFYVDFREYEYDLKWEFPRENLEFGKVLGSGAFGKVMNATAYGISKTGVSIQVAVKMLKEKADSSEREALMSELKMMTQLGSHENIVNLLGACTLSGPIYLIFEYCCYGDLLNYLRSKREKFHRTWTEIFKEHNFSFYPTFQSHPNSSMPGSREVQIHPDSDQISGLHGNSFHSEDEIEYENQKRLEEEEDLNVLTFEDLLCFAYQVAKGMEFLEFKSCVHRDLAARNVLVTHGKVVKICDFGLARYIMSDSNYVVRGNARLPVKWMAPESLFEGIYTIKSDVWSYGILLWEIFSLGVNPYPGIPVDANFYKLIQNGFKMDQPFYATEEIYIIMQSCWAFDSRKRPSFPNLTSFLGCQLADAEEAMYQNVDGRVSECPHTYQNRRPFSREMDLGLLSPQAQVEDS
# [9] = target: Non-receptor tyrosine-protein kinase TYK2 (Homo sapiens) (UniProt P29597); details: at 1 µM;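 further: values are mean percent inhibition of TYK2 kinase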
# Chain of Non-receptor tyrosine-protein kinase TYK2 (Homo sapiens) (P29597 whole entry): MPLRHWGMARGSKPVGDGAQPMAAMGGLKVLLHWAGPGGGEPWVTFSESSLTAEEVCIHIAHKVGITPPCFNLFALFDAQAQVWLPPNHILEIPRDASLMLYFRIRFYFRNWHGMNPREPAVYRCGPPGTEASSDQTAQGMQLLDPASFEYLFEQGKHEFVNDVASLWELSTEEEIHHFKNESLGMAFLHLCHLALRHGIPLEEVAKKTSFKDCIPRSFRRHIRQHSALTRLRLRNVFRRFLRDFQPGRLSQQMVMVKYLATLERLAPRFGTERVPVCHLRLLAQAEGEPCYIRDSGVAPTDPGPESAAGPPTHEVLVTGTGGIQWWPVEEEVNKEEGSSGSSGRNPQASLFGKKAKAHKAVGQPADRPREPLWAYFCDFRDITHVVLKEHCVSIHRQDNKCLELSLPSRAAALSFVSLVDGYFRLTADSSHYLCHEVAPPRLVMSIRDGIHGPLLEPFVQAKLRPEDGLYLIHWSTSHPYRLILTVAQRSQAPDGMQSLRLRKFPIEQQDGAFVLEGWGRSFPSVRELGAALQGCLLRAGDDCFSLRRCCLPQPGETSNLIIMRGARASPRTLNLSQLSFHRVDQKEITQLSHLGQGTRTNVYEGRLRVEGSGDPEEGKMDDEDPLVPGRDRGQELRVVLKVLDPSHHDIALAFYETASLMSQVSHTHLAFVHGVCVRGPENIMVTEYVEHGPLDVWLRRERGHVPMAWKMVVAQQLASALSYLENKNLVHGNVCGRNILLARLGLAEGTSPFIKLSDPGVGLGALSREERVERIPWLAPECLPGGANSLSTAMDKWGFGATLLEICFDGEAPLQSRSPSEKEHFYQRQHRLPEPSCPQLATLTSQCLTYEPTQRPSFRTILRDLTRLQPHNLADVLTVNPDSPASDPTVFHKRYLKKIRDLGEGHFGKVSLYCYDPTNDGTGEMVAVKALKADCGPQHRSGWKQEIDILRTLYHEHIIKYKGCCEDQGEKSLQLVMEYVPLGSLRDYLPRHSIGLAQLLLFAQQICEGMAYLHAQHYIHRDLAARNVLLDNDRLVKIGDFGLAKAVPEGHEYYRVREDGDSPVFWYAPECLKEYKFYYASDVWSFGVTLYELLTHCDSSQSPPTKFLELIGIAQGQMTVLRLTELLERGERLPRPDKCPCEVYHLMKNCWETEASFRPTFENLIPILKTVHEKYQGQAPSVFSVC
# [10] = target: T2, Tyrosine-protein kinase receptor TYRO3 (Homo sapiens) (UniProt Q06418); details: at 0.1 µM
# T2 sequence (whole entry): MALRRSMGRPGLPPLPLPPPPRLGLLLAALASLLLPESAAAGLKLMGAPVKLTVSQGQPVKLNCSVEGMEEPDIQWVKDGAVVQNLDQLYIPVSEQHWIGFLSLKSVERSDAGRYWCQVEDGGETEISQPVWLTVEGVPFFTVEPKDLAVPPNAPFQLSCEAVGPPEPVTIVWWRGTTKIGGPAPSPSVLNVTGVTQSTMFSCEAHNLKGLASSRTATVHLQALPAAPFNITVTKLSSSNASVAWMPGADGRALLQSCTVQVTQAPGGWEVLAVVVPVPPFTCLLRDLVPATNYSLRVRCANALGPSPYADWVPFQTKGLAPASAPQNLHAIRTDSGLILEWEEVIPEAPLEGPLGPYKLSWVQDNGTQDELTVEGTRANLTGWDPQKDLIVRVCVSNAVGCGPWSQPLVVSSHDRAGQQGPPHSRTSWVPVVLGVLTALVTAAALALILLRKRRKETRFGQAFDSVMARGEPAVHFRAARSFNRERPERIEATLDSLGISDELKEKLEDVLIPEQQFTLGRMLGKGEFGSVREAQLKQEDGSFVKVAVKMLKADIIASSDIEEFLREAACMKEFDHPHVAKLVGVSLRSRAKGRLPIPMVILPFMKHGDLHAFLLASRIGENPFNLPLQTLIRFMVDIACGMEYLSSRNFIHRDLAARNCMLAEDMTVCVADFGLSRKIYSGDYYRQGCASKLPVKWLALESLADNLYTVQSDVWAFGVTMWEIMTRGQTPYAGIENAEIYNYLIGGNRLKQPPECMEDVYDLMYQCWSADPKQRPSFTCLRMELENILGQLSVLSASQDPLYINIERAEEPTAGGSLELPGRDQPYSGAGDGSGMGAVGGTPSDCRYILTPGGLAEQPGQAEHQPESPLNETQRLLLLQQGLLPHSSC
# [11] = target: T2, Tyrosine-protein kinase receptor TYRO3 (Homo sapiens); details: at 1 µM
# [12] = target: Tyrosine-protein kinase Yes (Homo sapiens) (UniProt P07947); details: at 0.1 µM
# Chain of Tyrosine-protein kinase Yes (Homo sapiens) (P07947 2-543 limits assumed): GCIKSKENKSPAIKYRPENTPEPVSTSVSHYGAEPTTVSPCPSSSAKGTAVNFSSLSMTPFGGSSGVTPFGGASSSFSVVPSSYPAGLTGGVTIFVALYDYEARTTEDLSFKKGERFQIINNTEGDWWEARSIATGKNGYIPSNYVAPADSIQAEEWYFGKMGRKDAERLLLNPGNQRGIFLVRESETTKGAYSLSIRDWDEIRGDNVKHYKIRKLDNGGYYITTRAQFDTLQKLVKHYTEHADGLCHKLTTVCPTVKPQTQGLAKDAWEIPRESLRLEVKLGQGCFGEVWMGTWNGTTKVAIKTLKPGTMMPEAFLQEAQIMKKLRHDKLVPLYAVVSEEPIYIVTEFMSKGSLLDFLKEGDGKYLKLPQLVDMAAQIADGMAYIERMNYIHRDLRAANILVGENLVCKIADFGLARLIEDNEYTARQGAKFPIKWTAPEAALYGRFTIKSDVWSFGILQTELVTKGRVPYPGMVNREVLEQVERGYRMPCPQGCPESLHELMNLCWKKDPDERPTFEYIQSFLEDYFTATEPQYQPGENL
# [13] = target: Tyrosine-protein kinase Yes (Homo sapiens) (UniProt P07947); details: at 1 µM
# [14] = target: T3, Tyrosine-protein kinase ZAP-70 (Homo sapiens) (UniProt P43403); details: at 0.1 µM
# T3 sequence (whole entry): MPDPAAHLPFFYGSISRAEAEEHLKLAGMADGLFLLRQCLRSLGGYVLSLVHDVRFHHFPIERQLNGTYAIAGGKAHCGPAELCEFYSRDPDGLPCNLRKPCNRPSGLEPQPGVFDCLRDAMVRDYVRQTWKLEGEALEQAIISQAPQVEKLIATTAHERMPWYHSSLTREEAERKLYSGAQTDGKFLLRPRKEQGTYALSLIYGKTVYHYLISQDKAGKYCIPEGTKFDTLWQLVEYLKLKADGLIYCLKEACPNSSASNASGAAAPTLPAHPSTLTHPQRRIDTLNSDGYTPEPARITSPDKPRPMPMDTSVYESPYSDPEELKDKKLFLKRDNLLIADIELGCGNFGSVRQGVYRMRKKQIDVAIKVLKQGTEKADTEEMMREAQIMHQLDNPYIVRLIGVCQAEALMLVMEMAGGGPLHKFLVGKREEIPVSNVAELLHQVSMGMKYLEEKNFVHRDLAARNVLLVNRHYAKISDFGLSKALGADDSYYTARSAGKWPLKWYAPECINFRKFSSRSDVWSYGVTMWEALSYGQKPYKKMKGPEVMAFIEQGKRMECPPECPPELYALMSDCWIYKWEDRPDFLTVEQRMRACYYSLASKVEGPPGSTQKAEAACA
# [15] = target: T3, Tyrosine-protein kinase ZAP-70 (Homo sapiens); details: at 1 µM
# [16] = target: Serine/threonine-protein kinase B-raf (Homo sapiens) (UniProt P15056); details: at 0.1 µM
# Chain of Serine/threonine-protein kinase B-raf (Homo sapiens) (P15056 whole entry): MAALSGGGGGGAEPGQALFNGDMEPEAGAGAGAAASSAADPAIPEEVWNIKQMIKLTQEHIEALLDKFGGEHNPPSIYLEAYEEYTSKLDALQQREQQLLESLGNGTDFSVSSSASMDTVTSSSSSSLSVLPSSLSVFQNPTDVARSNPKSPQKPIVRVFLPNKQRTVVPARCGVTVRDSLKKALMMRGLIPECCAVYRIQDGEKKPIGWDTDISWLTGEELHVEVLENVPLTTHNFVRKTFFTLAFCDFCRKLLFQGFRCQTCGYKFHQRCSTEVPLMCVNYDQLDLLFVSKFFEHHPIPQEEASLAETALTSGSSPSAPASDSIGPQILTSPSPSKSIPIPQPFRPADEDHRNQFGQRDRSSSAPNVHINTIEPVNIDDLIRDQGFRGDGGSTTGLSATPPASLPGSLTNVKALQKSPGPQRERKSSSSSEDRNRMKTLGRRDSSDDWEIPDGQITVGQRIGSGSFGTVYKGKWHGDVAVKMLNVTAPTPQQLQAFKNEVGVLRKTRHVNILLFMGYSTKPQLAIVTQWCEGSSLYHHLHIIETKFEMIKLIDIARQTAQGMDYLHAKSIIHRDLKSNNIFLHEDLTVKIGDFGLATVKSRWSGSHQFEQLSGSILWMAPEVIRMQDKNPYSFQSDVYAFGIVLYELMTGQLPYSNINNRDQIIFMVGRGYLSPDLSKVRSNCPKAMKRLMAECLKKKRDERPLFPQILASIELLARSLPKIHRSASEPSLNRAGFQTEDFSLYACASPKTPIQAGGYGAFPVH
# [17] = target: Serine/threonine-protein kinase B-raf (Homo sapiens) (UniProt P15056); details: at 1 µM
# [18] = test system: Serine/threonine-protein kinase B-raf (Homo sapiens), P15056 [V600E]; details: at 0.1 µM
# Chain of Serine/threonine-protein kinase B-raf (Homo sapiens), P15056 [V600E] (P15056 whole entry V600E): as the sequence (P15056 whole entry) above, with V600E counted along it
# [19] = test system: Serine/threonine-protein kinase B-raf (Homo sapiens), P15056 [V600E]; details: at 1 µM
# [20] = target: RAF proto-oncogene serine/threonine-protein kinase (Homo sapiens) (UniProt P04049); details: at 0.1 µM;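 further: values are mean CRAF kinase inhibition from profiling of the GSK Published Kinase Inhibitor Set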
# Chain of RAF proto-oncogene serine/threonine-protein kinase (Homo sapiens) (P04049 whole entry): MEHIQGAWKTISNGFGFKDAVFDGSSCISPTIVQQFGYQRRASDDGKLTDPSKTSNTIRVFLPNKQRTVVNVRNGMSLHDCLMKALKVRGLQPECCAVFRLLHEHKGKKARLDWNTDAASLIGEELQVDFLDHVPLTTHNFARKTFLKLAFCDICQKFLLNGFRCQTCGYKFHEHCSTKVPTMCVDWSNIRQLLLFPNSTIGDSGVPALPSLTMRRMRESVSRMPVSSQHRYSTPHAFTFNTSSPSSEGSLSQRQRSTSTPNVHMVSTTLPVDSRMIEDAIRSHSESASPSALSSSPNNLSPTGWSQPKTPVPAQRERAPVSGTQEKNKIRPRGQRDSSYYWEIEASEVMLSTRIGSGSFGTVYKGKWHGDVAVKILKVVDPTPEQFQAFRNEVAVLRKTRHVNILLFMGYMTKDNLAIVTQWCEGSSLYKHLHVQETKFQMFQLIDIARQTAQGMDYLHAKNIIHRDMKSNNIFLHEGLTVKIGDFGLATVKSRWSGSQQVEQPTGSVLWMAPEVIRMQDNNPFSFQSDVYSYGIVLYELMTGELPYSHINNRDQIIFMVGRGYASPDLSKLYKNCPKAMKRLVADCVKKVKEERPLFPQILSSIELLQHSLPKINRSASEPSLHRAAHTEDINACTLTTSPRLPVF
# Chain of Tyrosine-protein kinase Fgr (Homo sapiens) (P09769 2-529 limits assumed): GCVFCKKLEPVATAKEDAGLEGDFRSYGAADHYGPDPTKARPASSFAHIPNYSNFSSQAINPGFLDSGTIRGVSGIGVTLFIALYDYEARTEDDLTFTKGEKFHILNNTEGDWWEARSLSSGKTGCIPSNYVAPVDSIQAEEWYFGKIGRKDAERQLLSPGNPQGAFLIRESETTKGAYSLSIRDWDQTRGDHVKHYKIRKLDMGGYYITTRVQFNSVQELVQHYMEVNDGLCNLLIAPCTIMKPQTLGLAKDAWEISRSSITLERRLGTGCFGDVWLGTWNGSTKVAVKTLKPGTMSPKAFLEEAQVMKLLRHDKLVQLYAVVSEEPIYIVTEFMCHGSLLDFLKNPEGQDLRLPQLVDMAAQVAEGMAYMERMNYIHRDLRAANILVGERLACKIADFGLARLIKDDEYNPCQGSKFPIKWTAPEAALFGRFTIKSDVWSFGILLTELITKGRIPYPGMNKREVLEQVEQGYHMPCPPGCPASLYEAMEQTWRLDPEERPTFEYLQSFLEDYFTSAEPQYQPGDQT
SMILES,inhibition [1],inhibition [2],inhibition [3],inhibition [4],inhibition [5],inhibition [6],inhibition [7],inhibition [8],inhibition [9],inhibition [10],inhibition [11],inhibition [12],inhibition [13],inhibition [14],inhibition [15],inhibition [16],inhibition [17],inhibition [18],inhibition [19],inhibition [20]
Cc1nn(C)c2cc(N(C)c3ccnc(Nc4cccc(S(N)(=O)=O)c4)n3)ccc12,0.29%,14.8%,48%,2.5%,30%,2.69%,15.4%,2.72%,2.39%,6.07%,29.9%,9.9%,45.6%,-2.66%,16%,4.26%,7.71%,4.01%,6.87%,-2.36%
[O-][S+]1CCN(Cc2ccc(-c3ccc4ncnc(Nc5ccc(OCc6ccccc6)c(F)c5)c4c3)o2)CC1,0.02%,0.4%,9.74%,1.64%,-1.13%,-0.1%,2.1%,-4.8%,-3.99%,1.34%,3.36%,5.74%,30.5%,2.48%,1.13%,2.02%,5.8%,2.97%,6.44%,-0.54%
CS(=O)(=O)CCN(CC#N)Cc1ccc(-c2ccc3ncnc(Nc4ccc(OCc5cccc(F)c5)c(Cl)c4)c3c2)o1,-4.08%,0.96%,1.68%,3.08%,6.33%,-0.67%,2.32%,-4.23%,-4.41%,-1.18%,2.22%,-1.67%,2.4%,-3.82%,-0.8%,4.46%,1.74%,1.42%,2.17%,0.21%
O=C1Nc2ccc(C(=O)c3ccco3)cc2C1=Cc1cc(Cl)c(O)c(Cl)c1,7.04%,2.46%,11.6%,1.07%,4.42%,1.69%,12.7%,4.82%,26.4%,1.96%,8.57%,2.58%,15.8%,2.14%,3.97%,11.8%,26.7%,12.5%,27.4%,2.35%
CNC(=O)c1cncc(/C=C/c2c(Cl)cccc2Cl)c1,1.17%,3.11%,21.3%,0.03%,4.61%,-0.33%,2.17%,-3.3%,-3.44%,1.91%,4.06%,3.3%,17.2%,0.11%,1.58%,6.39%,10.5%,3.03%,4.23%,5.08%
CCn1c(-c2nonc2N)nc2cncc(C(=O)N3CC[C@H](N)C3)c21,0.42%,3.4%,1.29%,-0.71%,4.67%,1.58%,1.11%,-5.73%,-0.04%,4.09%,6.78%,1.84%,5.96%,-1.89%,-1.69%,6.39%,7.03%,7.1%,6.82%,12.6%
Cc1cccc(-c2n[nH]cc2-c2ccc3ncccc3n2)n1,1.18%,2.06%,4.41%,3.33%,29.2%,-1.33%,-0.33%,-5.04%,0.67%,0.27%,1.88%,1.95%,9.98%,3.21%,1.47%,1.47%,1.32%,0.26%,1.23%,-0.77%
CC1=C(C(=O)Nc2ccc3[nH]ncc3c2)C(c2ccc3ccccc3c2)CC(=O)N1 (stereo not given),10.6%,3.21%,15.1%,2.44%,4.08%,0.05%,3.17%,0.1%,4.98%,3.61%,6.2%,16.6%,62.9%,3.08%,2.98%,8.21%,43.5%,8.51%,45.2%,1.05%
COc1cc(C=NNc2ncnc3c2cnn3-c2ccccc2)ccc1O,3.32%,12.8%,49.6%,3.24%,15.1%,15.6%,54.6%,17.7%,0.57%,5.56%,33.5%,21.5%,64.9%,3.12%,9.72%,2.6%,2.66%,2.03%,2.54%,-0.56%
CN1CCC(C(=O)Nc2n[nH]c3nnc(-c4ccccc4)cc23)CC1,-0.57%,5.18%,4.46%,0.44%,2.94%,2.28%,1.88%,-4.39%,-0.97%,2.36%,5.28%,3.36%,3.47%,4.09%,5.43%,7.26%,7.83%,8.27%,7.58%,16.6%
COc1cccc(-n2ncc3c(N/N=C/c4cccc(F)c4)ncnc32)c1,-5.17%,7.31%,32.6%,-0.74%,3.31%,0.44%,6.78%,9.42%,-0.15%,3.08%,8.11%,6.17%,31%,-0.37%,-0.02%,4.04%,5.91%,3.95%,5.71%,0.69%
CC(=O)Nc1cccc(C#Cc2cncnc2Nc2ccc(OCc3cccc(F)c3)c(Cl)c2)n1,0.7%,4.5%,3.79%,-1.03%,-0.69%,-2.34%,-0.61%,1.25%,2.39%,0.18%,1.63%,4.46%,10.7%,2.6%,-0.49%,-1.65%,-3.08%,-2.42%,-2.04%,0.47%
COc1ccc(-c2coc3ncnc(N)c23)cc1,1.55%,0.55%,5.25%,-1.7%,2.37%,2.97%,4.59%,3.34%,-3.97%,2.29%,0.37%,1.25%,2.89%,0.06%,4.55%,4.66%,7.42%,6.07%,6.81%,2.99%
